Bioassay records (PubChem BioAssay)
This is one part of a sample in which hits are shown more often than they occur.
Dicer inh: inhibitors of Dicer pre-microRNA processing, primary screen, biochemical, cat-ELCCA, chemiluminescence; AID 1347074, 2019; Endoribonuclease Dicer (Homo sapiens), Q9UPY3; 6% of 47,000 active; z-score at 25 µM; cat-ELCCA pre-miR-21 Dicer processing; active compounds read high; in the data active = z-score above about 3, passing the limit was not always enough;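 also: plate controls were vehicle for no effect and no enzyme for full effect; higher signal means more uncleaved substrate so more Dicer inhibition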
Starred values were filed as active, the others as inactive.

SMILES | Dicer inh
Cc1ccc(-c2cc3nc(-c4ccco4)cc(C(F)(F)F)n3n2)cc1 | -1.33
CCCS(=O)(=O)C(C#N)c1ccccc1[N+](=O)[O-] (stereo not drawn) | -0.5
COc1ccc(C2Nc3ccccc3-c3cc(C)nn32)cc1 (stereo not drawn) | 1.8
COC(=O)c1ccccc1NC(=S)OC | 0.06
O=c1c([N+](=O)[O-])c[nH]n(-c2ccccc2)c1=O | 4.42*
C=CCNC(=S)NNC(=O)c1oc2nc(-c3ccccc3)cc(-c3ccccc3)c2c1N | -1.52
CSC1=N/C(=C\c2ccc(Cl)cc2)C(=O)N1CCOc1ccc(Cl)cc1 | 3.62*
CC(C)(C)c1ccc(C(=O)Oc2c(Cl)cncc2Cl)cc1 | 0.22
CN(C)c1ccc(-c2nnc(-c3ccccc3)o2)cc1 | 4.23*
O=C(c1cc2n(n1)C(C(F)(F)F)CC(c1ccc(Br)cc1)N2)N1CCCCC1 (stereo not drawn) | 1.16
CCN1C(=O)C2(/C(=C(/O)c3ccc(OC)cc3)C(=O)C(=O)N2CCOC)c2ccccc21 (stereo not drawn) | 0.23
CCOC(=O)CCCSc1n[nH]c(=S)s1 | 1.64
c1ccc(Nc2nc(-c3cccs3)cs2)cc1 | -1.38
COc1ccc(-c2cc3ncc4c(n3n2)-c2cc(F)ccc2OC4)cc1 | -0.27
C/C(=N\NC(=S)Nc1ccc(F)cc1)c1ccco1 | 0.88
COC(=O)C1=C(C)NC2=C(C(=O)CCC2)C1c1ccccc1OC(C)C (stereo not drawn) | 1.2
CC(C)c1ccc(Nc2cc(=O)[nH]n2C)cc1 | -1.79
OC1(C(F)(F)F)CC(c2cc3c(cc2Br)OCCO3)=NN1 (stereo not drawn) | -0.88
Oc1cc2c(cc1C(c1ccc(C(F)(F)F)cc1)N1CCCCC1)OCO2 (stereo not drawn) | 3.77*
CC(C)c1ccc(C2/C(=C(\O)c3ccccc3)C(=O)C(=O)N2Cc2cccnc2)cc1 (stereo not drawn) | -0.43
C=CCNc1nc(C2(C)CC3(CC(COCC(C)C)OC3=O)C(=O)O2)cs1 (stereo not drawn) | 3.12*
CCC(CCC(=O)Nc1nccs1)C(=O)O (stereo not drawn) | 1.32
Cc1csc(-c2cn(C(C)C)c(=O)n(Cc3ccccc3)c2=O)n1 | -0.87
O=C1C=C(NCc2ccco2)CC(c2ccccc2)C1 (stereo not drawn) | 1.18
Cc1nc(C(F)(F)F)ccc1C(=O)NCCNc1cccc(C(F)(F)F)n1 | -0.94
SMILES | Dicer inh
Cc1ccc(Cc2cn3cc(-c4ccccc4)nc3s2)cc1 | -0.16
CCCN1C(=O)C2(/C(=C(/O)c3ccc(F)cc3)C(=O)C(=O)N2CCCOC)c2ccccc21 (stereo not drawn) | 3.62*
Nc1nc2c(c(=O)[nH]1)C(c1cccc(Cl)c1)CC(=O)N2 (stereo not drawn) | -1.59
CCOc1ccc2noc3c2c1C(=O)c1ccccc1-3 | -0.35
Cc1cc2c(cc1C)CSC1(CC(C)(C)CC1C)SC2 (stereo not drawn) | -1.7
CC1=C(C(=O)OC2CCCCC2)C(c2ccc(F)c(F)c2)C2=C(CCCC2=O)N1 (stereo not drawn) | 0.32
Brc1ccc(OCc2nc(-c3ccncc3)no2)cc1 | -0.18
COc1ccc(N2CCN(C(=O)c3cc4n(n3)C(C(F)(F)F)CC(c3ccco3)N4)CC2)cc1 (stereo not drawn) | 0.83
Cc1cc2oc(-c3ccccc3C(=O)O)cc(=O)c2cc1C | -0.1
Cc1cc2n(n1)C(c1ccc(N(C)C)cc1)Nc1ccccc1-2 (stereo not drawn) | 1.27
CN(C)c1ccc(C2Nc3cccc4cccc(c34)N2)cc1 | 0.05
CCOC(=O)CC(=O)CSc1nnc(C(F)(F)F)n1C | -0.23
CCSc1nc2c(c(=O)[nH]1)C(c1ccc(O)c(OC)c1)C1=C(CCCC1=O)N2 (stereo not drawn) | 0.64
CC1(C)CC(=O)C2=C(C1)N1C(=C(C#N)C2c2ccc3c(c2)OCO3)N=C(N)c2ccccc21 (stereo not drawn) | 0.12
O=C(Cn1nc(C(F)(F)F)c2c1CCC2)NC1CCCC1 | -0.12
COc1ccc(N2C(=O)CC(N3CCCCC3)C2=O)cc1 (stereo not drawn) | 0.16
Fc1ccc(-c2cn3cc(Cc4ccc(Br)cc4)sc3n2)cc1 | 3.42*
CCOC(=O)CN1C(=O)C(O)(CC(=O)c2ccc3c(c2)OCCO3)c2ccccc21 (stereo not drawn) | 2.43
CC(C)(C)c1cc(C(F)(F)F)nc(SCCCNC(=O)Cc2cccs2)n1 | 0.05
N#Cc1c(-c2ccco2)cc(-c2ccc(Cl)cc2)[nH]c1=O | 1.67
C#CCOc1nc2c(c(=O)n(C)c(=O)n2C)n1Cc1ccccc1 | 0.67
CCCCNc1c([N+](=O)[O-])c(=O)sc2ccccc12 | 6.99*
CCCc1c(C)nc2ccc(OC)cc2c1SCCC(=O)O | 3.51*
CCc1cccc(C)c1NC(=O)N(Cc1ccccc1)C(C)C | 0.43
Nc1ccc2nc(CCCc3nc4ccccc4s3)[nH]c2c1 | -1.41
CC1(C)N=c2ccc([N+](=O)[O-])cc2=N1 | -4.32
COc1cc(OC)c(C2Nc3cccc4cccc(c34)N2)c(OC)c1 | 1.84
CS/C(NCc1ccco1)=C(/C#N)S(=O)(=O)c1ccc(Cl)cc1 | -1.1
COCc1cc(=O)[nH]c2c1c(-c1cccs1)nn2C | 0.54
